Calls of active or inactive are those of the source. Unless noted, how the calls were made is not given here.
Tests used:
[1] = anti-His antibody binders, primary screen, artefact control for SMM control protein annotation, biochemical, small-molecule microarray, 635 nm fluorescence (AID 1128); details: anti-His Alexa647 antibody binding, higher = more signal;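 further: score merges feature fluorescence with signal-to-noise for each printed compound spot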
[2] = system: Human papillomavirus type 1a E7 protein (residues 1-88); experiment: HPV1a E7 small-molecule binders, primary screen, biochemical, small-molecule microarray, residues 1-88, 635 nm (AID 1129); details: small-molecule microarray binding, fluorescence 635 nm; higher = more signal
[3] = biological target: Focal adhesion kinase 1 (Homo sapiens) (UniProt Q05397); experiment: small-molecule microarray binders of FAK, primary screen, biochemical, 635/667 nm fluorescence, BSA, DTT (AID 1130); details: PTK2 binding, 635 nm fluorescence, higher = more signal;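 further: composite of spot emission at 667 nm and signal to noise over triplicate slides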
[4] = system: Fibrinogen (Alexa647-labelled); experiment: fibrinogen binders on compound microarrays, profiling panel, artefact control for SMM control-protein annotation, biochemical, small-molecule microarray, 635/667 nm fluorescence (AID 1131); details: fibrinogen-A647 binding fluorescence, higher = more signal;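 further: z-score merges 667 nm fluorescence with per-spot signal-to-noise over triplicate slides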
[5] = biological target: Follistatin (Homo sapiens) (UniProt P19883); experiment: follistatin binders on small-molecule microarrays, primary screen, biochemical, small-molecule microarray, 635/667 nm fluorescence (AID 1132); details: FST binding, 635 nm fluorescence, higher = more signal
[6] = biological target: Fibroblast growth factor 2 (Homo sapiens) (UniProt P09038); experiment: FGF2 binders on small-molecule microarrays, primary screen, biochemical, small-molecule microarray, 635/667 nm fluorescence (AID 1133); details: small-molecule microarray binding, FGF2, fluorescence 635/667; higher = more signal
[7] = mitochondrial membrane potential change in A549 cells, profiling panel, cell-based, JC-1 fluorescence, basal, 24 h, 100 nL (AID 1138); details: higher = more signal;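 further: A549 lung adenocarcinoma cells under basal conditions with no added stimulus; test concentration not given here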
[8] = system: Lefty1; experiment: Lefty1 binders on small-molecule microarrays, primary screen, biochemical, small-molecule microarray, 635/667 nm fluorescence (AID 1139); details: small-molecule microarray binding, fluorescence 635/667; higher = more signal
[9] = system: wheat germ agglutinin (Triticum aestivum), Alexa647-labelled; experiment: wheat germ agglutinin binders on compound microarrays, profiling panel, artefact control for SMM control-protein annotation, biochemical, small-molecule microarray, 635/667 nm fluorescence (AID 1140); details: WGA-A647 binding, 635 nm fluorescence, higher = more signal;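 further: score merges 667 nm feature emission with signal to noise over triplicate slides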
[10] = biological target: Luciferin 4-monooxygenase (Photinus pyralis) (UniProt P08659); experiment: firefly luciferase enzyme inhibitors, primary screen, biochemical, luminescence, purified enzyme, 2006 set (AID 1141); details: SteadyGlo luminescence, 30 min, higher = more signal, called active from +8 up or from −8 down;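 further: cell-free assay with purified firefly luciferase at 100 ng per well in PBS; test concentration not given here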
[11] = system: Wnt5a (protein binding on small-molecule microarray); experiment: Wnt5a binders on small-molecule microarray, primary screen, biophysical, 635/667 nm fluorescence (AID 1142); details: 635 nm fluorescence, higher = more signal;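 further: fluorescence read at 667 nm with signal to noise per printed feature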
[12] = cell viability in Huh7 cells, primary screen, cytotoxicity control for HCV replication inhibitor project, CellTiter-Glo luminescence, basal, 48 h (AID 1143); details: Huh7 HCV replicon, higher = more signal, called active from +8 up or from −8 down;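 further: Huh7 hepatoma cells carrying a hepatitis C replication reporter with no stimulus; test concentration not given here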
[13] = P. aeruginosa biofilm formation inhibitors, primary screen, PAO1 strain, BacTiter-Glo luminescence, LB-PBS (AID 1144); details: 12 h, higher = more signal
[14] = CREB reporter modulators without forskolin, primary screen, cell-based, PC12, CRE-LacZ reporter, unstimulated (AID 1145); details: no forskolin, luminescence, 4.5 h, higher = more signal, called active from +8 up or from −8 down
[15] = CREB reporter modulators under forskolin, primary screen, cell-based, PC12, CRE-LacZ reporter, forskolin-stimulated (AID 1146); details: luminescence, 4.5 h, higher = more signal, called active from +8 up or from −8 down;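 further: PC12 cells with 6xCRE LacZ reporter stimulated by forskolin 10 µM; beta-galactosidase reporter signal reflecting CREB driven transcription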
[16] = biological target: Streptavidin (Streptomyces avidinii) (UniProt P22629); experiment: streptavidin binders on small-molecule microarray, primary screen, artefact control for SMM compound annotation, biophysical, 635/667 nm fluorescence (AID 1147); details: streptavidin binding, higher = more signal;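 further: signal reflects streptavidin binding to arrayed compounds as a control protein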
[17] = small-molecule binders of probe aInhba, primary screen, biochemical, small-molecule microarray, 635/667 nm fluorescence (AID 1148); details: higher = more signal;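 further: score merges 667nm spot fluorescence with signal-to-noise for antibody binding to printed compounds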
[18] = biological target: Torsin-1A (Homo sapiens) (UniProt O14656); experiment: torsin A binders from cell lysate, primary screen, small-molecule microarray, wild-type, 635/667 nm (AID 1149); details: COS7 hTOR1A-WT lysate, 635 nm fluorescence, higher = more signal
[19] = biological target: Torsin-1A (Homo sapiens) (UniProt O14656); experiment: small-molecule binders of mutant TOR1A in lysate, primary screen, cell lysate, small-molecule microarray, COS7 lysate, 635/667 nm fluorescence (AID 1150); details: COS7 hTOR1A mutant lysate, 635 nm fluorescence, higher = more signal;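 further: score pools 667 nm emission and signal to noise measuring lysate protein binding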
[20] = system: Sonic hedgehog protein (Shh); experiment: small-molecule binders of Shh protein, primary screen, biochemical, small-molecule microarray, 635/667 nm fluorescence (AID 1151); details: small-molecule microarray binding, 635 nm fluorescence; higher = more signal;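 further: Shh protein binding to compounds spotted on small-molecule microarray slides; score combines spot fluorescence intensity with signal-to-noise across triplicate slides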

Chain of Streptavidin (Streptomyces avidinii) (P22629 whole entry, looked up): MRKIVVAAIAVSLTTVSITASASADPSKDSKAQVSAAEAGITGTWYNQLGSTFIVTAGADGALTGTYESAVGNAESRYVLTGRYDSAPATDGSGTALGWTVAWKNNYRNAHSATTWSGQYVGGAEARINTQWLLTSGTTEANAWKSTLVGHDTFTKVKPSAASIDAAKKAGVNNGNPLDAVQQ
Chain of Fibroblast growth factor 2 (Homo sapiens) (P09038 whole entry, looked up): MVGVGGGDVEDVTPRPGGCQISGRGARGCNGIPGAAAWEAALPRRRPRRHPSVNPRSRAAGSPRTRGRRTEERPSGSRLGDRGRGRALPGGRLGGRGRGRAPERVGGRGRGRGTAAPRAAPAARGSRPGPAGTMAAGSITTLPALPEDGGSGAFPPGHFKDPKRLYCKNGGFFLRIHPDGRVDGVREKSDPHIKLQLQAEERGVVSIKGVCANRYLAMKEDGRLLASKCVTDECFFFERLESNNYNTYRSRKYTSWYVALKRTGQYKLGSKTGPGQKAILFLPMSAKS
Chain of Luciferin 4-monooxygenase (Photinus pyralis) (P08659 whole entry, looked up): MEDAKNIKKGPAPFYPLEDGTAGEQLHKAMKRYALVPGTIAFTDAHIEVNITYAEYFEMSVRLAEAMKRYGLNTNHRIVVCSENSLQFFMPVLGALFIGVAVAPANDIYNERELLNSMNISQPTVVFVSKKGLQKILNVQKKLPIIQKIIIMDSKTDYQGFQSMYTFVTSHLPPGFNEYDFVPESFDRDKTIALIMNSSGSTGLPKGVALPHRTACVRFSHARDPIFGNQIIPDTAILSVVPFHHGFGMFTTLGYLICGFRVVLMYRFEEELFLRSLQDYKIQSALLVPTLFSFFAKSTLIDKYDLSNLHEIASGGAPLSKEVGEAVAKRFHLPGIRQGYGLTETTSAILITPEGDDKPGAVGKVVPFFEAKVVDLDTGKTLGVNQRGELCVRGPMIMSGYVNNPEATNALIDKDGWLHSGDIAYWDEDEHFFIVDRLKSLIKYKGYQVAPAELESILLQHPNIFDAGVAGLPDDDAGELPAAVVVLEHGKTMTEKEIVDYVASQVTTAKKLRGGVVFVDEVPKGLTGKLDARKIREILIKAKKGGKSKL
Chain of Torsin-1A (Homo sapiens) (O14656 whole entry, looked up): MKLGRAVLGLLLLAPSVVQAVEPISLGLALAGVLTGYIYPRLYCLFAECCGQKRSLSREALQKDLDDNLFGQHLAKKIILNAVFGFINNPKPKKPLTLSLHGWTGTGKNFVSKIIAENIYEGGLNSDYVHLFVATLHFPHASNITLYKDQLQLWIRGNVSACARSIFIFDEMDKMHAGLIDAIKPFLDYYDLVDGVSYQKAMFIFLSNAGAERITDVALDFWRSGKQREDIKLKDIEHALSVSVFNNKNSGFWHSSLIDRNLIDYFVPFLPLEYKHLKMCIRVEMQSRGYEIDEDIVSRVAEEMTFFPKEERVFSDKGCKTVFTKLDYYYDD
Chain of Follistatin (Homo sapiens) (P19883 whole entry, looked up): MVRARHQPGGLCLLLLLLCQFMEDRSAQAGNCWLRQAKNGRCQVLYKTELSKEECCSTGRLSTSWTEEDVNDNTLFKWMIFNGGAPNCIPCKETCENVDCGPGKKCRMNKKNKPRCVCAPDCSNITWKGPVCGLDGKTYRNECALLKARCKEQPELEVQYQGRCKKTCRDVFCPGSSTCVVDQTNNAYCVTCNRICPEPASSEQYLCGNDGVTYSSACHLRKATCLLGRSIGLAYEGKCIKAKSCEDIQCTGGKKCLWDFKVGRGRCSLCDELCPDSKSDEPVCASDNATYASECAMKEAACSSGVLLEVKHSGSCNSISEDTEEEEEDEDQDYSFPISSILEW
Chain of Focal adhesion kinase 1 (Homo sapiens) (Q05397 whole entry, looked up): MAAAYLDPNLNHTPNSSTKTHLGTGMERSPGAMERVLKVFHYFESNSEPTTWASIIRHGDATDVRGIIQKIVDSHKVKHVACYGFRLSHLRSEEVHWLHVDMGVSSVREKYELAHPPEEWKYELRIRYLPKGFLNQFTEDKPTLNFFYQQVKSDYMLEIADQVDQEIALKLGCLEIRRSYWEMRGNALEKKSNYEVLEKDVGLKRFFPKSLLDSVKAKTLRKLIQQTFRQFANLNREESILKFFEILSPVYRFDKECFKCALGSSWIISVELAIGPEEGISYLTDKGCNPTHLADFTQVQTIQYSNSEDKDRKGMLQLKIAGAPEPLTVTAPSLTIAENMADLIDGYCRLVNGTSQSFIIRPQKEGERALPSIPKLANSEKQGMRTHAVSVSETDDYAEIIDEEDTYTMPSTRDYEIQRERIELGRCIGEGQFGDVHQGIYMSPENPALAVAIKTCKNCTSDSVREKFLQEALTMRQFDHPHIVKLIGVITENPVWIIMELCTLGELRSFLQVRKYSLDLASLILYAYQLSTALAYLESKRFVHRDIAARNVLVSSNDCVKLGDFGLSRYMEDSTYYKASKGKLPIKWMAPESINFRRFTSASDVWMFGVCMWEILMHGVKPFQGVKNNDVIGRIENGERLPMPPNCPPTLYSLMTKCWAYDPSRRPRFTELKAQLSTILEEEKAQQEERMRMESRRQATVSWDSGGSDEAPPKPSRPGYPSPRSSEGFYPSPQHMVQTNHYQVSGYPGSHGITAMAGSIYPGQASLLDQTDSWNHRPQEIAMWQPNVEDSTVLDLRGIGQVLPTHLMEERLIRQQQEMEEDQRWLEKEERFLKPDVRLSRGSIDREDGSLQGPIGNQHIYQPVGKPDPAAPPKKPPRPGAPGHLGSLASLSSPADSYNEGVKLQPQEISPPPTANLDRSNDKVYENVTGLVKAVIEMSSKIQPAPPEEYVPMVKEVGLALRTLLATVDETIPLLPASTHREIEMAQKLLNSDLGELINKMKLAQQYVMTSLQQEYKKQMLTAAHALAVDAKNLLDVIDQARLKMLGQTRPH

SMILES | composite z-score [1] | composite z-score [2] | composite z-score [3] | composite z-score [4] | composite z-score [5] | composite z-score [6] | z-score [7] | composite z-score [8] | composite z-score [9] | z-score [10] | composite z-score [11] | z-score [12] | z-score [13] | z-score [14] | z-score [15] | composite z-score [16] | composite z-score [17] | composite z-score [18] | composite z-score [19] | composite z-score [20]
CC(=O)c1ccc(C(O)C2C=CC3C(=O)N(c4ccccc4)C(=O)C3N2Nc2ccc(C#N)cc2)cc1 (stereo not given) | 0.631 | 1.01 | 1.27 | 0.72 | -0.111 | 0.196 | 0.0866 | -0.253 | 0.714 | -0.0334 (inactive) | -0.14 | 0.338 (inactive) | -0.864 (inactive) | 1.19 (inactive) | 0.574 (inactive) | 1.14 | 0.0422 | -0.167 | 0.261 | -0.964
O=C1O[C@H](c2ccccc2)[C@H](c2ccccc2)N2[C@H]1[C@@H](C(=O)Nc1nc3ccccc3s1)[C@]1(C(=O)Nc3ccc(C#CC4(O)CCCCCC4)cc31)[C@H]2c1ccccc1OCCO | 1.41 | 1.2 | 0.193 | 0.943 | 1.3 | 0.903 | -2.19 | 1.16 | 0.742 | -0.62 (inactive) | 0.731 | -4.43 (inactive) | 0.0608 (inactive) | 0.346 (inactive) | 0.0053 (inactive) | 0.612 | 0.27 | 0.602 | 0.597 | 1.32
O=C1O[C@H](c2ccccc2)[C@H](c2ccccc2)N2[C@H]1[C@@H](C(=O)N1CCN(c3ncccn3)CC1)[C@]1(C(=O)Nc3ccc(C#CC4(O)CCCCCC4)cc31)[C@H]2c1ccc(OCCO)cc1 | 1.14 | 1.23 | 1.03 | 0.966 | 1.27 | 1.48 | -1.46 | 1.38 | 1.03 | -1.2 (inactive) | 1.4 | -0.69 (inactive) | -1.09 (inactive) | -0.698 (inactive) | -0.509 (inactive) | 2.76 | 1.05 | 0.801 | 1.74 | 2.02
CCCCC=C[C@@H](NC(=O)c1ccc(-c2ccccc2)cc1)c1ccccc1 | 0.512 | 1.19 | 0.416 | 0.413 | -0.107 | -0.0601 | -0.428 | -0.217 | 0.535 | 2.01 (inactive) | -0.0312 | -1.76 (inactive) | -0.00961 (inactive) | 0.197 (inactive) | -0.013 (inactive) | 1.18 | 0.319 | 0.58 | 0.871 | -0.181
C=CCC(OC(C)=O)[C@@H]1[C@@H](N(Cc2cccc3ccccc23)C(=O)Cc2ccc(F)cc2)c2cc(OCCCO)ccc2N1C(=O)c1ccc2ccccc2n1 (stereo not given in full) | -0.478 | -0.0554 | -0.122 | 0.0688 | 0.187 | 0.386 | -0.0984 | -0.553 | 0.748 | 0.0778 (inactive) | 0.243 | 0.0889 (inactive) | 0.0963 (inactive) | 0.367 (inactive) | 0.101 (inactive) | -0.0219 | 0.0614 | -0.149 | -0.101 | -0.0199

From PubChem BioAssay
